The panel holds about 79,000 compounds, 15% with a hit somewhere; the sample as a whole holds those more often. Active and inactive are the calls of the source. Rule as the data show it: active = growth inhibition above about 70%; inactive = the rest.
Assays:
[1] = NCI Yeast Anticancer Drug Screen. Data for the rad52 strain (AID 147);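 also: 0% = growth of vehicle-treated control cultures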; details: S. cerevisiae rad52 mutant growth inhibition, stronger effect = higher value
Summary of the method: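 DNA repair-defective yeast; compound exposure; growth scored against vehicle controls.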

[2] = NCI Yeast Anticancer Drug Screen. Data for the wt1 strain (AID 149);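 also: 0% = growth of vehicle-treated wt1 cultures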; details: S. cerevisiae wt1 strain (SPY 50644) growth inhibition, stronger effect = higher value
Summary of the method: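 Each compound is tested on wt1 yeast and the loss of growth versus vehicle gives the inhibition value.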

[3] = NCI Yeast Anticancer Drug Screen. Data for the rad50EPP+ strain (AID 151);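 also: 0% = growth of vehicle-treated control cultures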; details: S. cerevisiae rad50 mutant strain, stronger effect = higher value
Summary of the method: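 rad50EPP+ yeast treated with test compounds. Readout: growth vs vehicle control.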

[4] = NCI Yeast Anticancer Drug Screen. Data for the mgt1 strain (AID 153); details: S. cerevisiae mgt1 mutant growth inhibition, stronger effect = higher value
Summary of the method: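 Growth inhibition relative to vehicle controls was scored for the mgt1 yeast strain after compound exposure.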

[5] = NCI Yeast Anticancer Drug Screen. Data for the rad50 strain (AID 155);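 also: 0% = growth of vehicle-only cultures of the same strain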; details: S. cerevisiae rad50 strain growth inhibition, stronger effect = higher value
Summary of the method: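 Vehicle-treated cultures provide the reference for the growth inhibition reported for compound-exposed, repair-deficient yeast.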

[6] = NCI Yeast Anticancer Drug Screen. Data for the mec2-1 strain (AID 157); details: S. cerevisiae mec2-1 strain, stronger effect = higher value
Summary of the method: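 Growth inhibition is read against vehicle-treated controls after compound exposure of the mec2-1 yeast strain, which is defective in DNA damage repair or cell cycle control.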

[7] = NCI Yeast Anticancer Drug Screen. Data for the rad14 strain (AID 159);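 also: 0% = growth of vehicle-treated control cultures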; details: S. cerevisiae rad14 strain growth inhibition, stronger effect = higher value
Summary of the method: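 Inhibition of growth is reported for a repair-deficient yeast mutant following compound treatment, calculated relative to cultures that received vehicle.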

[8] = NCI Yeast Anticancer Drug Screen. Data for the sgs1 mgt1 strain (AID 161);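 also: 0% = growth of cultures given vehicle only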; details: S. cerevisiae sgs1 mgt1 strain, stronger effect = higher value
Summary of the method: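 Compounds are added to genetically altered yeast, and growth is compared with cultures given vehicle alone to give percent inhibition.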

[9] = NCI Yeast Anticancer Drug Screen. Data for the CLN2oe strain (AID 163);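 also: 0% = growth of vehicle-only control cultures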; details: S. cerevisiae CLN2oe strain, stronger effect = higher value
Summary of the method: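 Compound-treated yeast; growth vs vehicle ctrl = % inhibition. Genetically altered strain (cell-cycle control).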

[10] = NCI Yeast Anticancer Drug Screen. Data for the cln2 rad14 strain (AID 165);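 also: 0% = growth equal to vehicle treated cultures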; details: S. cerevisiae cln2 rad14 strain, stronger effect = higher value
Summary of the method: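 Growth inhibition, relative to vehicle-treated controls, is the read-out. The test organism is a yeast strain with defined genetic alterations, cln2 rad14.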

[11] = NCI Yeast Anticancer Drug Screen. Data for the bub3 strain (AID 167); details: S. cerevisiae bub3 mutant strain, stronger effect = higher value
Summary of the method: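 Mutant yeast screening strain plus compound; vehicle-treated cultures serve as the 0% inhibition reference.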

[12] = NCI Yeast Anticancer Drug Screen. Data for the wt2 strain (AID 169); details: S. cerevisiae wt2 strain growth inhibition, stronger effect = higher value
Summary of the method: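 Compound exposure of yeast; growth compared with vehicle controls; inhibition reported.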

[13] = NCI Yeast Anticancer Drug Screen. Data for the mlh1 strain (AID 171);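 also: 0% = growth of vehicle-treated control cultures of the same strain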; details: S. cerevisiae mlh1 strain growth inhibition, stronger effect = higher value
Summary of the method: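 Compounds are applied to a genetically altered yeast strain, and its growth is compared with that of vehicle-treated cultures to give percent inhibition.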

[14] = NCI Yeast Anticancer Drug Screen. Data for the sgs1 strain (AID 173);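 also: 0% = growth of vehicle-only control cultures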; details: S. cerevisiae sgs1 mutant, stronger effect = higher value
Summary of the method: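 Compounds applied to genetically altered yeast; growth compared with vehicle-treated cultures to give % inhibition.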

[15] = NCI Yeast Anticancer Drug Screen. Data for the mlh1 rad18 strain (AID 175); details: S. cerevisiae mlh1 rad18 strain growth inhibition, stronger effect = higher value
Summary of the method: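 Cells of a genetically altered yeast strain, deficient in DNA damage repair, were treated with compound. Their growth was then compared with that of vehicle-treated cultures to give inhibition.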

[16] = NCI Yeast Anticancer Drug Screen. Data for the rad18 strain (AID 177); details: S. cerevisiae rad18 mutant growth inhibition, stronger effect = higher value
Summary of the method: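 Compounds are applied to a repair-deficient yeast strain, and growth is compared with that of vehicle-treated cultures to give percent inhibition.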

[17] = at 5.0 µM (retest, dose inferred, filed as 0.5)
[18] = at 50.0 µM (retest, dose inferred, filed as 5.0)

Measured: growth inhibition

CCCC(=O)Oc1ccc(/C=N/NC(N)=S)nc1
inactive: [1]; at 1.2 µM 5% | [1]; at 3.7 µM -9% | [1]; at 11.0 µM -1% | [1]; at 33.0 µM 8% | [1]; at 100.0 µM 4% | [2]; at 1.2 µM 1% | [2]; at 3.7 µM -19% | [2]; at 11.0 µM 1% | [2]; at 33.0 µM -19% | [2]; at 100.0 µM -24% | [3]; at 1.2 µM -3% | [3]; at 3.7 µM 7% | [3]; at 11.0 µM 0% | [3]; at 33.0 µM -11% | [3]; at 100.0 µM -9% | [4]; at 1.2 µM -1% | [4]; at 3.7 µM -5% | [4]; at 11.0 µM -2% | [4]; at 33.0 µM -6% | [4]; at 100.0 µM -14% | [5]; at 1.2 µM -9% | [5]; at 3.7 µM -16% | [5]; [17] -3% | [5]; at 11.0 µM -17% | [5]; at 33.0 µM -7% | [5]; [18] 14% | [5]; at 50.0 µM 15% | [5]; at 100.0 µM 4% | [6]; at 1.2 µM -3% | [6]; at 3.7 µM -2% | [6]; [17] -2% | [6]; at 11.0 µM -4% | [6]; at 33.0 µM -2% | [6]; at 100.0 µM 42% | [7]; at 1.2 µM 2% | [7]; at 3.7 µM 2% | [7]; at 11.0 µM -17% | [7]; at 33.0 µM -19% | [7]; at 100.0 µM -21% | [8]; [17] -1% | [8]; [18] 25% | [8]; at 50.0 µM 28.4% | [9]; at 1.2 µM -5% | [9]; at 3.7 µM -7% | [9]; at 11.0 µM -11% | [9]; at 33.0 µM -6% | [9]; at 100.0 µM -8% | [10]; [17] -3% | [10]; [18] 33% | [10]; at 50.0 µM 11.3% | [11]; at 1.2 µM -5% | [11]; at 3.7 µM -6% | [11]; [17] -4% | [11]; at 11.0 µM -9% | [11]; at 33.0 µM -20% | [11]; [18] -14% | [11]; at 50.0 µM 0.95% | [11]; at 100.0 µM -21% | [12]; at 1.2 µM -13% | [12]; at 3.7 µM -5% | [12]; at 11.0 µM -6% | [12]; at 33.0 µM 6% | [12]; at 100.0 µM 10% | [13]; at 1.2 µM -9% | [13]; at 3.7 µM -6% | [13]; at 11.0 µM -8% | [13]; at 33.0 µM -9% | [13]; at 100.0 µM -14% | [14]; at 1.2 µM -10% | [14]; at 3.7 µM -5% | [14]; at 11.0 µM -2% | [14]; at 33.0 µM -9% | [14]; at 100.0 µM -1% | [15]; [17] -4% | [15]; [18] 26% | [15]; at 50.0 µM 19.1% | [16]; at 1.2 µM -7% | [16]; at 3.7 µM 2% | [16]; at 11.0 µM -2% | [16]; at 33.0 µM -8% | [16]; at 100.0 µM -10%
active: [6]; [18] 89% | [6]; at 50.0 µM 75.2%

Reference: PubChem BioAssay (NCI)
